PubChem BioAssay AID493231 (Broad Institute, 2011)
Potency and affinity values are given separately. Unmarked numbers belong to inactive results. How the calls were made is not given here.

Target: Acyl-homoserine lactone acylase PvdQ (Pseudomonas aeruginosa (strain ATCC 15692 / DSM 22644 / CIP 104116 / JCM 14847 / LMG 12228 / 1C / PRS 101 / PAO1)) (UniProt Q9I194)
Test: P. aeruginosa PvdQ acylase inhibitors, dose response, biochemical, fluorescence, plate reader and imaging, cherry-picks (AID 493231);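 further: 0% = neutral control wells and -100% = reference inhibitor wells; more negative values mean stronger inhibition of the acylase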
Conditions: purified PvdQ acylase, fluorogenic substrate; series mostly up to 10 µM; activity change, negative = inhibition: at the top concentration

Sequence of Acyl-homoserine lactone acylase PvdQ (Pseudomonas aeruginosa (strain ATCC 15692 / DSM 22644 / CIP 104116 / JCM 14847 / LMG 12228 / 1C / PRS 101 / PAO1)) (Q9I194 whole entry, looked up): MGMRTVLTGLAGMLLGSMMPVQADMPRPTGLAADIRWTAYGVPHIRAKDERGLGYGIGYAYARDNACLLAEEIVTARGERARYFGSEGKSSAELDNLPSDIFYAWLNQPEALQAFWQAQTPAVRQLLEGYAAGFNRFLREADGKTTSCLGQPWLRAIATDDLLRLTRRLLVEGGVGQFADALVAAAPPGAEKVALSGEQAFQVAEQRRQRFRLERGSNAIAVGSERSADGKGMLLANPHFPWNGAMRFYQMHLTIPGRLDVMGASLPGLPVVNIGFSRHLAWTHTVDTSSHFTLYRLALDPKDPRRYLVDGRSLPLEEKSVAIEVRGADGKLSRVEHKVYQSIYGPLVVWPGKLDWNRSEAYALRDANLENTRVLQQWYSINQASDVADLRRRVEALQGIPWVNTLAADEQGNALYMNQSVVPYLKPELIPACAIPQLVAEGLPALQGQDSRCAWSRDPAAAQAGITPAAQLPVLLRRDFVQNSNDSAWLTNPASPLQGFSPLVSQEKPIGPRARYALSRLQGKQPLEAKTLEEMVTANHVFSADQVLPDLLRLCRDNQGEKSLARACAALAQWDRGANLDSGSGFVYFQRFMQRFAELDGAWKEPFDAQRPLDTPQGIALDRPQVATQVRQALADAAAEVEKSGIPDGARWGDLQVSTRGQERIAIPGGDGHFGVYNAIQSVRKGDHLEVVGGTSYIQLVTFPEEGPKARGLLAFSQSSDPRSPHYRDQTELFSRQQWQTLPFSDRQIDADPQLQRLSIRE

Structure (SMILES)	activity change, negative = inhibition [unspecified]
CCCc1nc2sc3ccccc3c(=O)c2c(=O)n1Cc1ccccc1	11
COc1ccc(CC(=O)NNC(=S)NCC2CC2)cc1OC	-1.58
Cc1cc(NC(=O)Nc2ccc(F)c(Cl)c2)no1	9.33
Cc1ccccc1-c1cc(C(=O)NCc2cccs2)nn1CC1CC(c2cccc([N+](=O)[O-])c2)=NO1 (stereo not given)	-2.87
COc1ccc(Nc2nnc(-c3ccc(C)cc3)c3ccccc23)cc1C(=O)N1CCCCC1	-4.51
CS(=O)(=O)c1ccc(Cl)c(NC(=O)COC(=O)c2ccc(F)cc2Cl)c1	7.09
Cc1ccccc1OCCSc1nnc(-c2ccncc2)n1C	-0.806
Cc1ncc(CN2CCN(Cc3ccc(F)cc3)C(CCO)C2)s1 (stereo not given)	10.5
COc1ccccc1CNS(=O)(=O)CCNCCc1ccccc1	-100
CC(=O)c1ccc2c3c(cc(C)c2c1)CCCC3	1.76
O=C(CSc1n[nH]c(=O)n1Cc1ccco1)c1ccc2c(c1)OCCO2	12.8
COc1ccc(-c2cc3cccc(OC)c3oc2=O)cc1	-101
CCOC(=O)c1cc(-c2cccc([N+](=O)[O-])c2)on1	-8.55
O=C(N/N=C/c1cccnc1)C1CC1(c1ccccc1)c1ccccc1 (stereo not given)	13.5
COc1ccc(CCNC(=O)c2cccc(S(=O)(=O)N3CCc4ccccc4C3)c2)cc1	1.84
COCC(=O)N1CCC(Oc2ccc(C(=O)NCCc3ccncc3)cc2)CC1	-8
CCC(=O)N1N=C(c2ccc(C)o2)CC1c1ccc(N(C)C)cc1 (stereo not given)	4.82
COCC(=O)Oc1c(S(=O)(=O)c2ccc(C)cc2)c(C)nn1-c1ccccc1	2.79

Structure (SMILES)	activity change, negative = inhibition [unspecified]
Nc1nc(-c2ccc(Cl)cc2)nn1C(=O)c1ccco1	11.3
NC(=O)c1oc2ccccc2c1NC(=O)Cc1ccccc1	9.46
Cc1cc(/C=C2\Cc3ccccc3C2=O)c(C)n1-c1ccccc1	2
COc1ccc(-c2nn(-c3ccccc3)cc2/C=C2/SC(=S)N(CCC(=O)O)C2=O)cc1	-8.74
COc1ccc(NC(=O)C2CCCN(C(=O)NC3CCCCC3)C2)cc1OC (stereo not given)	6.32
O=C1CC(c2ccccc2)Cc2nc(NC3CC3)ncc21 (stereo not given)	8.35
CC1CC(Nc2ccccc2)c2ccccc2N1C(=O)c1ccco1 (stereo not given)	5.12
CN(C(=O)CCn1c(=S)oc2ccccc21)c1ccc(F)cc1	9.4
CC1CCCCN1C(=O)CSc1nc2ccccc2[nH]1 (stereo not given)	5.53
Cc1cc(C(=O)Nc2ccc(F)c(Cl)c2)on1	-12.7
CC(=O)c1ccc(NC(=S)N2CCCC(CO)C2)cc1 (stereo not given)	10.3
COCCCNC(=O)c1cc(S(=O)(=O)NCCCN2CCCC2=O)ccc1Cl	-7.4
O=C(COc1ccccc1)OCC(=O)c1ccc(S(=O)(=O)N2CCCCC2)cc1	7.39
CN=C1S/C(=C\c2ccc(SC)cc2)C(=O)N1C	-0.467
Cc1ccc(S(=O)(=O)NCc2ccccn2)cc1C	8.94
O=C(O)c1ccc(N=Nc2c(O)ccc3ncccc23)cc1	0.421
Cc1cccc2c(=O)cc(C)n(Cc3ccccc3)c12	-1.24
